Whole data set: some 8,300 sequences, median “log2 fold change of degron read counts, EGFP-low vs EGFP+ sorted cells (limma voom), compound-induced degradation” near -1.1, cut for the highest 2% near 3.2. The full list was thinned out, with the highest values kept by preference.
T1: CRBN, Q96SW2
T1 chain: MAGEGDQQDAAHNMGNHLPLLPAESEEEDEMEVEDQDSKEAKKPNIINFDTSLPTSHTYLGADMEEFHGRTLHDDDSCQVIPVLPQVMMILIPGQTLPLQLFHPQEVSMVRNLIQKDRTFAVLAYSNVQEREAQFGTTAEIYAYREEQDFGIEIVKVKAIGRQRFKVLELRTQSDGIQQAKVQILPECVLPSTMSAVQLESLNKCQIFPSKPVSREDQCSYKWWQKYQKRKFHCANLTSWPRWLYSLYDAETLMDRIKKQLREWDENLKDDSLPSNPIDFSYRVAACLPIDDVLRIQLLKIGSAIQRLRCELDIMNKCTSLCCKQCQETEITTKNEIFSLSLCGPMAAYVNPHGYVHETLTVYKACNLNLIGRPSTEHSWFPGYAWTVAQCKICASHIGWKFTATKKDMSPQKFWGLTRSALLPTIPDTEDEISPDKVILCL


Target: T1, CRBN, Q96SW2
Experiment: log2 fold change of degron read counts, EGFP-low vs EGFP+ sorted cells (limma voom), compound-induced degradation; higher = more compound-induced degradation of the degron-EGFP fusion; degrons are variants of IKZF1/3 zinc finger 2; compound dose not given here
Conditions: Jurkat, 18 h
Procedure: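 Pooled library of 8380 IKZF3 ZF2 degron mutants (positions 146-167 varied within the IKZF3 130-189 degron; only the varied core is printed, flanks not printed) fused to EGFP with IRES-mCherry, lentivirally expressed in Jurkat cells. mCherry+ cells were treated with one IMiD compound for 18 h (dose not stated) and FACS-sorted into EGFP-low and EGFP+ populations. Degron sequences were counted by NGS, and log2FC (EGFP-low vs EGFP+) was estimated by limma voom over 3 biological replicates.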

[1] = compound: compound 19 (5-tert-butyl-thalidomide)
[2] = compound: compound 22 (5-morpholino-thalidomide)
[3] = compound: compound 33 (diphenyl IMiD analogue)
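Further: pooled lentiviral library of zinc finger degron-EGFP fusions in mCherry-positive Jurkat cells, FACS-sorted after compound exposure, with degron abundance counted by next-generation sequencing.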

| Sequence | log2 fold change of degron read counts [1] | log2 fold change of degron read counts [2] | log2 fold change of degron read counts [3] | log2 fold change of degron read counts (compound: thalidomide) |
| --- | --- | --- | --- | --- |
| FVCEICGRLFTQKGNLLRHIKL [46F_47V_49E_50I_52G_53R_54L_55F_67L_, Q9UKT9] | -1.71 | -1.28 | -0.137 | 0.207 |
| FNCNICGASFTQKGNLLRHIKL [46F_47N_49N_50I_52G_53A_54S_55F_67L_, Q9UKT9] | 1.49 | 0.652 | 0.369 | -0.42 |
| FQCNICGASFTQKGNLLRHIKL [46F_47Q_49N_50I_52G_53A_54S_55F_67L_, Q9UKT9] | 0.609 | 1.43 | 1.22 | 3.34 |
| FMCNICGASFTQKGNLLRHIKL [46F_47M_49N_50I_52G_53A_54S_55F_67L_, Q9UKT9] | -0.622 | 0.367 | 2.22 | 0.902 |
| FACNICGASFTQKGNLLRHIKL [46F_47A_49N_50I_52G_53A_54S_55F_67L_, Q9UKT9] | 2.29 | 2.03 | 0.254 | 0.112 |
| FWCNICGASFTQKGNLLRHIKL [46F_47W_49N_50I_52G_53A_54S_55F_67L_, Q9UKT9] | 2.6 | 3.54 | 1.69 | 0.481 |
| FYCNICGASFTQKGNLLRHIKL [46F_47Y_49N_50I_52G_53A_54S_55F_67L_, Q9UKT9] | 2.45 | 2.95 | 1.49 | -0.148 |
| FHCDVCGAFFTQKGNLLRHIKL [46F_47H_49D_50V_52G_53A_54F_55F_67L_, Q9UKT9] | -1.48 | -1.49 | -1.88 | -2.83 |
